Assay [1] has as its system CRL-7250. The assay can be described thus: Cytotoxic Profiling of Annotated Libraries Using Quantitative High-Throughput Screening (AID 1296008). Also: potency is read from the fitted curve at half-maximal effect. As to max response: % is scaled to controls: 0 for no effect and ±100 for the full control effect. Particulars: Five cell lines viability, CellTiter-Glo ATP luminescence, 48-72 h; max response: active compounds read low. In a few lines:
(§1)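 Cytotoxicity was measured as CellTiter-Glo ATP luminescence, read after 10 min at room temperature. Compound treatment of the cells lasted 48 or 72 hr at 37 degrees Celsius in a qHTS format.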

In assay [2] the test system is HEK293. The assay is described as above. The note with it: Five cell lines viability, CellTiter-Glo ATP luminescence, 48-72 h; max response: active compounds read low. In a few lines:
as §1
In general terms: ATP-based viability assays read luminescence as a measure of living cells.

The test system of assay [3] is HaCat. Described as above. Particulars: Five cell lines viability, CellTiter-Glo ATP luminescence, 48-72 h; max response: active compounds read low. In a few lines: as §1
The test system of assay [4] is KB-3-1. The assay is described as above. The note with it: Five cell lines viability, CellTiter-Glo ATP luminescence, 48-72 h; max response: active compounds read low. In a few lines:
as §1

Assay [5] relates to NIH3T3. The assay is described as above. Particulars: Five cell lines viability, CellTiter-Glo ATP luminescence, 48-72 h; max response: active compounds read low. The gist of the method:
as §1

Assay [6] deals with HEK293T. The assay can be described thus: qHTS assay to identify novel small-molecules to repurpose for Merkel cell carcinoma treatment (AID 1296009). Particulars: MCC and control cell lines, CellTiter-Glo viability, 72 h; series mostly up to 44.8 µM. In a few lines:
(§2)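 After compound transfer in DMSO, plates were kept 72 hr at 37 degree celsius. Luminescent ATP signal from CellTiter-Glo served as viability measure, normalized against DMSO and no-cell controls.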
In general terms: In qHTS, concentration-response curves come from the screen itself.

Assay [7] has as its system HACAT. The description is as above. Particulars: MCC and control cell lines, CellTiter-Glo viability, 72 h; at 44.8 µM (top of the series) unless noted. The gist of the method: as §2

For 19 compounds, Potency, outcome and max response results are on record in PubChem BioAssay (NCATS).

Inconclusive results are not listed. Unmarked numbers belong to inactive results. Calls of active or inactive are those of the source. Calls follow the shape of the dose curve; as a rule, active = well fitted inhibition curve with a large enough effect; inconclusive = small, poorly fitted or top-dose-only effect; inactive = flat fitted curve, though single readings scatter.
Also: nearly all actives have a fitted effect of over 60% in size.

As to `OC[C@H]1O[C@@H](n2cnc3c(NCc4ccc(O)cc4)ncnc32)[C@H](O)[C@@H]1O`, the Potency in assay [1] is 6.51 µM (active). In addition, the call in assay [2] and in assay [5] was inactive. Also, the max response was -13.2% in assay [3] and -13.6% in assay [4]. Further, the Potency result in assay [6] was “inactive”.
Take `Cc1cc(C)c(S(=O)(=O)N(Cc2ccc(-c3cccc(S(C)(=O)=O)c3)cc2)Cc2ccc(C(F)(F)F)o2)c(C)c1`: the max response in assay [1] was -5.2%; in assay [3] it was 2.94%; in assay [4] it was -6.43%. Moreover, the compound was classed as inactive in assay [2] and in assay [5]. In assay [6], the Potency result was “inactive”.
For the compound `C[C@]12CCC(=O)C=C1[C@@H](O)C[C@@H]1[C@@H]2[C@@H](O)C[C@@]2(C)[C@H]1CC[C@]2(O)C(=O)CO`, the call in assay [1], in assay [2] and in assay [5] was inactive. The max response is 1.59% in assay [3] and 8.45% in assay [4]. Moreover, the Potency entry in assay [6] was “inactive”.
Turning to `CC1OC(OC2C(CO)OC(OCC3OC(OC(=O)C45CCC(C)(C)CC4C4=CCC6C7(C)CCC(OC8OC(C(=O)O)C(O)C(OC9OC(CO)C(O)C(O)C9O)C8O)C(C)(C)C7CCC6(C)C4(C)CC5)C(O)C(O)C3O)C(O)C2O)C(O)C(O)C1O` (stereo not drawn), the outcome in assay [1], in assay [2] and in assay [4] was inactive. In addition, the figures for the max response in assay [3] and in assay [5] were -1.82% and 3.49%, respectively. Also, the outcome in assay [6] is “inactive [at 9.27 µM]”.
For the compound `CC1C/C=C/C=C\CCCCC(O)C/C=C/C(=O)O1` (stereo not drawn), the max response is 4.17% in assay [1], -3.25% in assay [3] and 1.87% in assay [4]. Besides, the call in assay [2] and in assay [5] was inactive. For the same compound, in assay [6], the Potency result was “inactive”.
With `C/C=C(/C)C(=O)O[C@H]1C=C(C)C[C@H](OC(=O)c2ccc(O)cc2)C2[C@](O)(C(C)C)CC[C@@]21C` (stereo partly drawn), the max response was -4.39% in assay [1], -13.2% in assay [3] and -3.12% in assay [5]. The call in assay [2] and in assay [4] was inactive. In assay [6], the Potency result was “inactive”.
`CC(C)(OC1OC(CO)C(O)C(O)C1O)C1CCC(O)(CO)C2CC(O)C(C)(O)C2C1` (stereo not drawn): the max response in assay [1] was -5.53%; in assay [3], 0.555%; in assay [4], 2.34%. The result in assay [2] and in assay [5] was inactive. Besides, the Potency result in assay [6] is “inactive”.
With `OC[C@H]1O[C@@H](Oc2ccc(O)c3cccc(O)c23)[C@H](O)[C@@H](O)[C@@H]1O`, the call in assay [1], in assay [2] and in assay [5] was inactive. Further, the max response in assay [3] is -1.01%; in assay [4] it was 3.57%. In addition, the Potency entry in assay [6] is “inactive”.
As to `CC1(C)CCCC2(C)C(CO)C3CCC2C31` (stereo not drawn), the max response was -0.786% in assay [1] and 0.929% in assay [3]. In addition, the compound was classed as inactive in assay [2], in assay [4] and in assay [5]. For the same compound, the Potency entry in assay [6] is “inactive”.
As for `COc1cc(C2OCC3C(c4ccc(OC5OC(CO)C(O)C(O)C5O)c(OC)c4)OCC23)ccc1O` (stereo not drawn), the max response in assay [1] was -7.16%; in assay [3] it was -4.17%; in assay [4] it was -0.0986%; in assay [5] it was -0.3%. Besides, in assay [2], the call was inactive. Also, the Potency result in assay [6] is “inactive”.
Turning to `CC[C@H](/C=C/[C@@H](C)[C@H]1CC[C@H]2[C@@H]3CC=C4C[C@@H](O)CC[C@]4(C)[C@H]3CC[C@]12C)C(C)C`, the max response was -4.85% in assay [1] and 0.322% in assay [3]. In addition, the outcome in assay [2], in assay [4] and in assay [5] was inactive. Also, the outcome in assay [6] was “inactive [at 4.96 µM]”.
In the case of `CCC[C@@H]1C[C@@H](C(=O)N[C@H](C(C)Cl)[C@H]2O[C@H](SC)[C@H](O)[C@@H](O)[C@H]2O)N(C)C1` (stereo partly drawn), the max response in assay [1] was -2.55%; in assay [3], 1.16%; in assay [4], 7.07%; in assay [5], 3.25%. Also, the compound was called inactive in assay [2]. In addition, in assay [6], the Potency result is “inactive”.
As to `CC(=O)OC[C@]1(O)[C@H]2[C@H](OC(=O)CC(C)C)OC=C(CO[C@@H]3O[C@H](CO)[C@@H](O)[C@H](O)[C@H]3O)[C@H]2C[C@@H]1O`, the compound was called inactive in assay [1], in assay [2], in assay [4] and in assay [5]. Also, the max response in assay [3] is -3.61%. Moreover, in assay [6], the Potency entry was “inactive”.
`C/C(=C\CCC(C(=O)O)C1CCC2(C)C3=C(CCC12C)C1(C)CCC(=O)C(C)(C)C1CC3)C(=O)O` (stereo not drawn): the max response in assay [1] was -10.7%; in assay [3] it was 0.998%. Besides, the compound was classed as inactive in assay [2], in assay [4] and in assay [5]. Besides, in assay [6], the Potency result is “inactive”.
For `COC1=Cc2c(nc3n(c2=O)C(C)C(=O)NC3(O)C(C)C)OC=C1` (stereo not drawn), the compound was called inactive in assay [1] and in assay [2]. Also, the results for the max response in assay [3], in assay [4] and in assay [5] were 4.53%, 6.94% and 2.45%, respectively. The Potency result in assay [6] was “inactive”.
As for `COc1cc(/C=C/C(=O)OC2CC(OC(C)=O)C(OC(C)=O)C3C2CCC2C(=O)OC(c4ccoc4)CC23C)ccc1O[C@@H]1O[C@H](CO)[C@@H](O)[C@H](O)[C@H]1O` (stereo partly drawn), the max response in assay [1] is -8.1%; in assay [4], -0.283%; in assay [5], -18.6%. Besides, the result in assay [2] was inactive. Further, the Potency in assay [3] is 6.11 µM (active). In addition, the Potency result in assay [6] is “inactive”.
As for `CC(C)(C)NCc1cc(Nc2ccnc3cc(Cl)ccc23)c2c(c1O)CCCC2`, the results for the max response in assay [1] and in assay [3] were 1.77% and -6.14%, respectively. Besides, the result in assay [2] and in assay [5] was inactive. In assay [6], the outcome was “inactive [at 0.588 µM]”.
For the compound `CC1(C)C(=O)N2c3ccccc3[C@]3(CC(n4cnc5ccccc5c4=O)C(=O)O3)[C@H]2N1O` (stereo partly drawn), the compound was classed as inactive in assay [1], in assay [2] and in assay [3]. Also, the max response in assay [5] is 1.65%. The outcome in assay [7] was “inactive [at 17.4 µM]”. The Potency entry in assay [6] was “inactive”.
Regarding `C=C1[C@H]2CC[C@]3(O)[C@@](CC[C@@H]4[C@](C)(C(=O)O)CCC[C@]43C)(C2)[C@H]1OC(=O)/C(C)=C\C`, the max response in assay [1] was 2.63%; in assay [3], -13.2%; in assay [5], 0.4%. Moreover, the call in assay [2] and in assay [4] was inactive. Further, the Potency result in assay [6] is “inactive”.
